Screening data: PubChem BioAssay, The Scripps Research Institute Molecular Screening Center
Hits are enriched below; roughly 1.6% of the tested compounds scored in any of these assays.
HTR5A inv ctr = counter-screen for OPRM1-OPRD1 inverse agonists: human HTR5A inverse agonism; HTR5A cell line, luminescence; hit rate 0.083% among 340,000; P47898; AID 504634; inhibition, % at 9.3 µM; in the data active = inhibition mostly above about 23%, no sharp cut-off; inactive = mostly below about 18%;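 note: 0% = cells with DMSO and 100% = no-cell wells with DMSO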
MOR-DOR inv ag = mu-delta opioid heterodimer inverse agonism | hit rate 0.21% among 340,000 | P35372+P41143 | AID 504357 | inhibition, % at 9.3 µM | cell-based MOR-DOR heterodimer luminescence; in the data active = inhibition above about 22%, passing the limit was not always enough;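 note: 0% = cells with DMSO and 100% = wells without cells with DMSO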
m5-HT2A agonist = activates the mouse 5-HT2A serotonin receptor; hit rate 0.66% among 360,000; AID 624169; CHO-K1 mHTR2A beta-arrestin complementation, luminescence; percent of 30 µM serotonin response; activation, % at 7.6 µM;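 active = activation above a run cutoff, the mean activation of all tested compounds plus 3 SD, cut at about 14% in these data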;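 note: 0% = plate median of compound wells and 100% = 30 µM serotonin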
Target sequence (P35363 whole entry, looked up): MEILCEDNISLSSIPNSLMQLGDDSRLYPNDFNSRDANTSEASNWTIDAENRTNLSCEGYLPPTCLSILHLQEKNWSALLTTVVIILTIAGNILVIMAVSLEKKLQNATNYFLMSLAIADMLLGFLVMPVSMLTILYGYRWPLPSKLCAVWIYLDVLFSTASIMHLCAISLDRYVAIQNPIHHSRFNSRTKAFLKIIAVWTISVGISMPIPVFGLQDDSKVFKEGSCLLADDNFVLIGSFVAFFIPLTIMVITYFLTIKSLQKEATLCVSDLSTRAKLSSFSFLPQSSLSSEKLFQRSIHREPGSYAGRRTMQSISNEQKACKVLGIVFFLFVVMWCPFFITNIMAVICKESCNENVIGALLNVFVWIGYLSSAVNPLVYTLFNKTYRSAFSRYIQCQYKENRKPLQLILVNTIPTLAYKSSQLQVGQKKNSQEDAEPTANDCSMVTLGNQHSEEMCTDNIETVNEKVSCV
HTR5A ag ctr = counter-screen for OPRM1-OPRD1 agonists: human HTR5A agonism. P47898. HTR5A agonist assay, luminescence, cell-based. activation, % at 9.3 µM. hit rate 0.61% among 340,000; in the data active = activation mostly above about 9.5%, no sharp cut-off; inactive = mostly below about 7.6%;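 note: 0% = cells with vehicle only and 100% = reference agonist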
OPRM1-OPRD1 ag = OPRM1-OPRD1 heterodimerization agonism; P35372+P41143; AID 504326; activation, % at 9.3 µM; hit rate 0.3% among 340,000; cells, luminescence; in the data active = activation above about 18%;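 note: 0% = vehicle-treated cells and 100% = reference agonist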
MOR ag counter = activates human mu opioid receptor in HTR2A counterscreen. shares compounds with m5-HT2A agonist. U2OS OPRM1 beta-arrestin PathHunter, luminescence; DMSO 0%, DAMGO 9.3 µM 100%. activation, % at 9.3 µM. hit rate 5.3% among 2,300. AID 624380;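 active = mean activation above the mean of DMSO-only wells plus 3 SD, cut at about 0.5% in these data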
HTR2A ag conf = confirmation of mouse HTR2A serotonin receptor agonists; shares compounds with m5-HT2A agonist; activation, % at 7.6 µM; hit rate 19% among 2,300; CHO-K1 PathHunter beta-arrestin recruitment, luminescence; DMSO 0%, 30 µM serotonin 100%; AID 624381;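 active = mean activation across triplicates above the hit threshold derived in the original primary screen, cut at about 15% in these data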
The depositor's hits bear a star; . = not tested or not shown.

SMILES | HTR5A inv ctr | MOR-DOR inv ag | m5-HT2A agonist | HTR5A ag ctr | OPRM1-OPRD1 ag | MOR ag counter | HTR2A ag conf
Cc1cc(NC(=O)CSc2nnc(-c3ccc(S(=O)(=O)N4CCCC4)cc3)n2C)no1 | -19 | 5 | 18* | 2 | -1 | -1 | -5
CCNC(=O)CCS(=O)(=O)c1ccc2ccccc2c1 | -5 | 12 | 16* | 2 | -2 | 0 | -3
COc1ccc(/C=C(/C#N)C(=O)NC2CCCCC2)cc1Br | 0 | 1 | -2 | 1 | 0 | . | .
CCc1c(C)nc(N2CCN(c3ccccc3F)CC2)[nH]c1=O | 1 | -8 | 20* | 0 | 2 | 0.9* | 4
Clc1cccc(CN2CCc3c([nH]c4ccccc34)C2)c1 | -16 | -7 | 8 | 4 | 2 | . | .
CC(=O)c1ccc(Oc2cnccn2)cc1 | 21 | 17 | 16* | -5 | -3 | 0 | -2
COc1ccccc1N(C)c1cc2c(c3c1ccn3C)C1CCC2O1 (stereo not drawn) | . | . | 0 | . | . | . | .
Cc1cc(S(=O)(=O)Nc2cccnc2)c(C)s1 | -24 | 7 | 21* | -2 | -1 | 0 | -1
Cc1c(C2(O)CCCCC2)[nH]c2cc(C(F)(F)F)ccc12 | -6 | -60 | 19* | 10 | 13 | 1.0* | -1
COC(=O)Cc1ccc(OC2(C)CCN(Cc3csc4ccccc34)C2)cc1 (stereo not drawn) | . | . | -8 | . | . | . | .
CCCC(=O)N1CCCC1(C)C(=O)NCCc1ccccn1 (stereo not drawn) | . | . | 22* | . | . | 0 | 3
CN(C)c1ccc(N=Nc2nc3ccccc3n2C)cc1 | 39 | 15 | -9 | -10 | -3 | . | .
COc1ccc2oc(C(=O)Nc3nc4ccccc4[nH]3)c(C)c2c1 | -13 | -11 | 149* | 5 | 2 | 0 | 56*
CC1(C(=O)NS(=O)(=O)c2ccc(F)cc2F)CCN1C(=O)CCc1ccc(Cl)cc1Cl (stereo not drawn) | . | . | 5 | . | . | . | .
O=C(Cc1cc(C(F)(F)F)cc(C(F)(F)F)c1)Nc1c(-c2ccccc2)[nH][nH]c1=O | . | . | 28* | . | . | -1 | -2
O=C(C[C@@H]1CC[C@@H]2[C@H](COC[C@H](O)CN2C(=O)Nc2ccc(F)cc2)O1)NCCc1ccncc1 | . | . | -2 | . | . | . | .
COc1ccc(-c2nn(-c3ccccc3C)cc2CNC(C)Cn2cncn2)cc1F (stereo not drawn) | -16 | 5 | -6 | -2 | -1 | . | .
O=C(O)/C=C/C(=O)N1CCN(c2cccc(Cl)c2)CC1 | -17 | 8 | 31* | 6 | -2 | -1 | 4
NS(=O)(=O)c1ccc2c(c1)C(=NO)c1cc(S(N)(=O)=O)ccc1-2 | -5 | 9 | -4 | 1 | -2 | . | .
CC(=O)NCC1(c2ccccc2)CCN(CC2COc3ccccc3O2)CC1 (stereo not drawn) | . | . | 20* | . | . | 0 | 44*
O=C(OCc1ccccc1)N1CCC2CC1c1ccc(/C=C/CCCCl)cc12 (stereo not drawn) | . | . | -2 | . | . | . | .
Cc1cccc(C)c1NC(=O)c1cn(-c2ccccc2)nc1-c1ccccc1 | -32 | -9 | 21* | 0 | 2 | -1 | 10
Cc1cccc(NC(=O)c2cnc3ccccn3c2=O)c1 | 3 | 1 | 26* | -1 | 0 | -1 | -1
COCCN(Cc1ccccc1)C(=O)c1ccc(C(=O)c2ccccc2)cc1 | 7 | -10 | 22* | -3 | 2 | 0 | -2
c1ccc(-c2nnc(-c3ccccc3)nn2)cc1 | . | . | 0 | . | . | . | .
SMILES | HTR5A inv ctr | MOR-DOR inv ag | m5-HT2A agonist | HTR5A ag ctr | OPRM1-OPRD1 ag | MOR ag counter | HTR2A ag conf
C[C@H]1CCCCO[C@H](CN(C)Cc2ccccc2)[C@@H](C)CN([C@@H](C)CO)C(=O)c2cc(NC(=O)CCC(F)(F)F)ccc2O1 | . | . | 23* | . | . | -1 | 0
CC(C)Oc1ccc(CN2CCC2(C)C(=O)Nc2cnc3ccccc3c2)cc1 (stereo not drawn) | . | . | 0 | . | . | . | .
O=C(NC1CCCC1)C1c2ccccc2OCC(=O)N1Cc1ccco1 (stereo not drawn) | . | . | 0 | . | . | . | .
CCCCC1CC2=C(C(=O)OC(C)(C)O2)C(c2ccc3ccccc3c2)O1 (stereo not drawn) | . | . | 3 | . | . | . | .
CCOC(=O)C(C(=O)N(C)C)c1ncc(C(F)(F)F)cc1Cl (stereo not drawn) | -8 | 5 | 19* | 3 | -1 | -1 | 2
Cc1ccc(C(=O)c2nc(C(=O)NCCO)nc3ccccc23)cc1 | 2 | -10 | 16* | -1 | 2 | -1 | -3
COc1ccc(CCN2C(=O)c3ccccc3C2c2nnnn2Cc2ccccc2)cc1OC (stereo not drawn) | . | . | 1 | . | . | . | .
CCCCOc1ccc(S(=O)(=O)NC(=O)C2(C)CCN2C(=O)CCc2ccccc2)cc1 (stereo not drawn) | . | . | 17* | . | . | 0 | -2
COc1ccc(-c2ccc(C(=O)Nc3cc(OC)c(OC)c(OC)c3)c3occc23)c(C)c1 | . | . | 0 | . | . | . | .
COCC1CCCCN1C(=O)c1cc(COc2ccc3ncccc3c2)on1 (stereo not drawn) | -26 | -3 | 20* | 7 | 1 | 0 | 0
NC(=O)Cn1nc(C(F)(F)F)c2c1CCCC2 | -14 | 13 | 40* | 5 | -3 | 0 | -3
O=c1c2cc(Br)ccc2[nH]c(=S)n1Cc1ccccc1 | 2 | -23 | -1 | -1 | 5 | . | .
Nc1nc(F)nc2c1ncn2[C@@H]1O[C@H](CO)[C@@H](O)[C@H]1O | -18 | -72 | 20* | 5 | 13 | 0.9* | 11
CCc1ccc(N2C=C(C(=O)OC)C(c3cccc4ccccc34)C(C#N)=C2N)cc1 (stereo not drawn) | . | . | -6 | . | . | . | .
Cc1cc(OC(F)F)ccc1NC(=S)NCCc1ccccc1 | -23 | 3 | -3 | 0 | 0 | . | .
O=C(NCCc1ccncc1)Nc1ccc(Cl)c(Cl)c1 | 36 | -12 | -1 | 0 | 2 | . | .
Cc1ccc([C@H]2C[C@@H](O)[C@H](n3cc(C4CC4)nn3)CN2C(=O)C2CCCCC2)cc1 | . | . | -6 | . | . | . | .
CC(C)(C)Nc1ncnc2sc(-c3ccccc3)cc12 | -11 | -61 | 23* | 3 | 14 | 0.5* | 5
CN1CCN(c2nc3c(c(=O)[nH]c(=O)n3C)n2CCCSc2ncccn2)CC1 | 14 | 16 | 1 | 4 | -3 | . | .
CN(C)c1ccc(C(C(=O)NCc2ccccc2)N(Cc2cccnc2)C(=O)c2snc(C(N)=O)c2N)cc1 (stereo not drawn) | 2 | -1 | 19* | -1 | 0 | -1 | -1
COC(=O)[C@@]12C[C@@H](CC(=O)NCC3CCCCC3)C(=O)N(CCc3ccc(OC)c(OC)c3)C1=CCC(C)(C)C2 | . | . | -1 | . | . | . | .
